High-throughput results: PubChem BioAssay, National Center for Advancing Translational Sciences (NCATS)
A selection: hits, their analogues and other compounds. The true share with any hit is near 2.4%.
D2 ag-1 – activates the human D2 dopamine receptor | actives 0.53% (n = 340,000) | activation, % at 2 µM | HEK293 T-REx D2 cells, calcium flux agonist mode | AID 485358;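 active means activation over 3 SD above normal in the single-dose calcium agonist read, cut at about 30% in these data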
Target sequence (P14416 whole entry, looked up): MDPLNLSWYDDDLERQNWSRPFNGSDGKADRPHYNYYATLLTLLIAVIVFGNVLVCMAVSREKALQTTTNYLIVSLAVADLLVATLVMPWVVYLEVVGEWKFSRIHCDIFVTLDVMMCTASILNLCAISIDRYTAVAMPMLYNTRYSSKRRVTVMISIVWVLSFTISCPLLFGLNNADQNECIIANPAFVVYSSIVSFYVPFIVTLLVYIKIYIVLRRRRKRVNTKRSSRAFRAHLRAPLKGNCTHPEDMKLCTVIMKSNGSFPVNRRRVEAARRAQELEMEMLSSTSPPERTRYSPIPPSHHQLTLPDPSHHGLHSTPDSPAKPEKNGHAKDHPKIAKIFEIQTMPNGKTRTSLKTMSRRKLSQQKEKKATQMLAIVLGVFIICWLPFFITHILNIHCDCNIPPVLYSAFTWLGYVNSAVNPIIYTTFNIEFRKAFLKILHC
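Agonism is scored from calcium flux in a force-coupled, inducible HEK293 cell line expressing D2, read kinetically for 180 s after compound addition against dopamine controls.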
D2 PAM-1 – human D2 receptor positive allosteric modulation. AID 624464. DiscoveRx D2 beta-arrestin cells, luminescence, 90 min; 100% = 57 uM dopamine signal. actives 0.23% (n = 360,000). potentiation, % (test concentration not listed); in the data active means potentiation above about 50%; inconclusive means mostly about 30% to 49%
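PathHunter D2 cells, attached overnight at 37 deg C, received compound in DMSO plus dopamine at EC20 (50 nM final) for 90 min at 37 deg C. Beta-arrestin recruitment was read as luminescence after 1 h with detection reagent at ambient temperature.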
D2 PAM-2 – positive allosteric modulators of human D2 dopamine receptor; P14416; HEK293 T-REx D2, calcium flux, EC20 dopamine potentiation; potentiation, % at 10 µM; actives 0.34% (n = 340,000);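 active means potentiation over 3 SD above the plate norm, cut at about 30% in these data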
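Calcium flux readout, no-wash dye, 1 read/s. Inducible HEK293 Trex D2 line, overnight 30 C. Compound alone 180 s (agonist flags), then EC20 dopamine, another 180 s to score potentiation.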
D2 ag-2 – agonists of human D2 dopamine receptor (beta-arrestin) | P14416 | DiscoveRx PathHunter D2 beta-arrestin, luminescence, 90 min; 100% = 57 uM dopamine signal | activation, % (test concentration not listed) | actives 0.084% (n = 360,000) | AID 624465; in the data active means activation above about 40%; inconclusive means between about 15% and that limit
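DiscoveRx PathHunter D2 beta-arrestin cells (2,100/well) attached overnight, then compound-stimulated 90 min at 37 C in HBSS/10 mM HEPES/0.1% Tween-20 buffer; beta-galactosidase complementation read by luminescence after 1 h at ambient temperature. Dopamine 57 uM final (EC100) as control.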
D2 antag – antagonists of human D2 dopamine receptor | actives 2% (n = 340,000) | P14416 | AID 485344 | inhibition, % at 10 µM | HEK293 TREx D2 cells, calcium flux, dopamine EC80; in the data active means inhibition above about 30%; inactive means below that, where a call was filed
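Inhibition of EC80 dopamine-driven calcium flux, recorded kinetically, defines activity here; cells are a tetracycline-induced HEK293 T-REx line expressing force-coupled D2.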
Each line names hits and unclear results; the compound was inactive in the other large screens.

O=C(c1cccs1)N(Cc1ccco1)Cc1cc2ccccc2[nH]c1=O	D2 antag 59.8
CSc1c(CC(=O)Nc2ccccc2Cl)n(Cc2ccccc2)c2ccccc12	none
COc1cc2[nH]c(=S)nc(NCc3ccc(C)cc3)c2cc1OC	D2 antag 41
CC(=O)Nc1ccc(S(=O)(=O)N(C2=NCC(C)S2)c2ccccc2)cc1 (stereo unspecified)	D2 antag 51
O=C(NCc1cccs1)c1ccc(Cn2c(SCc3cccc(F)c3)nc3cccnc32)cc1	none (no result: D2 PAM-1, D2 ag-2, D2 antag)
CCOCCCNC(=S)N1CCN(c2nc(-c3ccccc3)cs2)CC1	none (no result: D2 ag-1, D2 PAM-2, D2 antag)
Cc1cc(=O)n2nc(N3CCCC(C(=O)NCc4ccco4)C3)sc2n1 (stereo unspecified)	D2 antag 36
COc1ccc(/C=C/C(=O)Nc2sc3c(c2C(N)=O)CCC(C)C3)cc1OC (stereo unspecified)	none (no result: D2 PAM-1, D2 ag-2, D2 antag)
CC(Oc1ccc(Br)cc1)C(=O)NC1CCN(Cc2ccccc2)CC1 (stereo unspecified)	D2 antag 64.4
Cc1ccc(Oc2ncc(CN3CCOCC3)s2)cc1	none
Cc1cc(=O)oc2cc(OCC(=O)NCc3ccco3)ccc12	D2 PAM-2 35
Cn1c(SCc2ccc(F)cc2)nnc1-c1cnccn1	none
CCCN(CC(=O)Nc1ccc(Cl)cc1Cl)C(=O)CC(NC(C)=O)c1ccccc1 (stereo unspecified)	none
CN=C1CC(C)(C)CC(=O)/C1=C(/O)CCCN1C(=O)c2ccccc2C1=O	none
CCC(=O)N1CCc2cc(S(=O)(=O)CCC(=O)NCCc3ccc(S(N)(=O)=O)cc3)ccc21	D2 antag 32
Cc1c2cnn(-c3ccccc3)c(=O)c2c(C)n1CC(=O)NCc1ccccc1Br	none (no result: D2 PAM-1, D2 PAM-2, D2 ag-2, D2 antag)
CCCCNC(=O)CCCn1c(=O)c2ccccc2n(Cc2cccc(Cl)c2)c1=O	none (no result: D2 PAM-1, D2 ag-2, D2 antag)
CCOC(=O)/C(=C/C=C1\Sc2cc(C)c(C)cc2N1CC)C(C)=O	D2 ag-1 84, D2 PAM-2 31
Cc1cc(=O)oc2cc(OCC(=O)N3CCOCC3)ccc12	D2 PAM-2 48
CCOC(=O)CC1=C(C(=O)OCC)C(c2cccnc2)C(C#N)=C(N)O1 (stereo unspecified)	none
Cc1cc(NC(=O)CCN2CCC(C)CC2)ccc1Br	D2 antag 39
CCc1ccccc1NC(=O)/C(C#N)=C\c1ccc(Sc2ccccc2)o1	D2 PAM-2 40.1
CCc1ccccc1NC(=O)c1ccc2[nH]c(C)c(C)c2c1	none (no result: D2 PAM-1, D2 ag-2, D2 antag)
Cc1ccc(Cl)c(OCCN2CCc3ccccc3C2)c1	D2 antag 66
COc1ccc(S(=O)(=O)N2CCN(c3ccccc3)CC2)cc1OC	none (no result: D2 ag-1, D2 PAM-2, D2 antag)
COc1cc(O)c(C(CC(=O)N2CCCC(C)C2)c2ccc(N(C)C)cc2)c(OC)c1 (stereo unspecified)	D2 antag 31
Cc1ccc(NC(=O)c2cnc(SCC(=O)N3CCCc4ccccc43)n(C)c2=O)cc1C	none (no result: D2 PAM-1, D2 ag-2, D2 antag)
COc1ccc2c(c1)[nH]c1c(=O)n(/N=C/C3C(C)C=C(C)CC3C)c(=O)[nH]c12 (stereo unspecified)	none (no result: D2 PAM-2)
Cc1cc(C)cc(NC(=O)C2CCCN(S(=O)(=O)c3cccc4nsnc34)C2)c1 (stereo unspecified)	none (no result: D2 PAM-1, D2 ag-2, D2 antag)
CCOc1ccccc1C(=O)N1CCC(c2nc3ccccc3o2)CC1	none (no result: D2 PAM-1, D2 ag-2, D2 antag)
CCC(=O)N1CCc2cc(OC)c(OC)cc2C1COc1ccc(C(=O)OC)cc1 (stereo unspecified)	D2 PAM-2 40
O=C(CN(Cc1cccs1)C(=O)CNS(=O)(=O)c1ccc(F)cc1)NCC1CCCO1 (stereo unspecified)	none
COc1ccc(C(=O)CCN2CCN(c3ccc(OC)cc3)CC2)cc1	D2 antag 31
N/C(=N\OC(=O)c1ccc(Cl)cc1Cl)c1ccccn1	none
CCN(CC)CCOC(=O)c1ccc(NC(=O)CSc2nnc(-c3cccs3)n2CC)cc1	D2 PAM-1 74.3 (no result: D2 ag-1, D2 PAM-2, D2 antag)
CCOC(=O)c1cc(-c2ccc(OC)cc2)n(CCC(=O)NCCN2CCC(C)CC2)c1C	D2 antag 66.4
O=C1CCCCCN1CSc1nc2ccccc2s1	D2 PAM-2 36
O=[N+]([O-])c1ccc(C2Nc3cccc4cccc(c34)N2)cc1	D2 PAM-1 80, D2 ag-2 inconclusive
CN1CCN(c2cc(-c3ccccc3)nc3cc(-c4ccc(F)cc4)nn23)CC1	D2 antag 54.3
COC(=O)c1ccccc1NC(=O)c1noc2c1CSc1ccccc1-2	none (no result: D2 PAM-1, D2 ag-2, D2 antag)
COc1cccc(-c2noc(C3CCCN(C(=O)c4ccc(F)cc4F)C3)n2)c1 (stereo unspecified)	D2 antag 33
c1ccc(COc2cccc(CN3CCCCC3)c2)cc1	none (no result: D2 ag-1, D2 antag)
COc1cccc2[nH]c(C(=O)NCc3ccccc3)cc12	D2 antag 42
C[C@@H](CO)NC(=O)[C@H]1O[C@@H](n2cnc3c(N)ncnc32)[C@H](O)[C@@H]1O	none (no result: D2 ag-1, D2 PAM-2, D2 antag)
CCc1nnc(N/N=C/c2c(F)cccc2Cl)n1N	D2 ag-2 41.0
CCc1cc2cccc(C)c2nc1SCC(=O)c1ccc(NC(C)=O)cc1	D2 antag 47
OC(CN1CCNCC1)Cn1ccc2ccccc21 (stereo unspecified)	none (no result: D2 PAM-1, D2 ag-2)
CCn1c(=O)cc(OCC(=O)NCCCN2CCC(C)CC2)c2ccccc21	none (no result: D2 ag-1, D2 antag)
COc1ccc(S(=O)(=O)N(C(=O)c2ccco2)c2cc3sc(=O)oc3c3ccccc23)cc1	D2 PAM-1 97, D2 ag-2 inconclusive
Cc1cc(C)cc(C(=O)Nc2c(C(=O)Nc3ccccc3F)oc3ccccc23)c1	none (no result: D2 PAM-1, D2 ag-2, D2 antag)
CCS(=O)(=O)N1CC(=O)N(c2cccc(C)c2C)C(C)(C(=O)NC2CCCCC2)C1 (stereo unspecified)	none (no result: D2 PAM-1, D2 ag-2, D2 antag)
O=C(c1ccc2c(=O)n(CCc3ccccc3)c(=O)[nH]c2c1)N1CCN(c2ccccc2)CC1	D2 PAM-2 30.0
Cc1ccc(N2CCN(CC(O)COc3cccc4ccccc34)CC2)cc1 (stereo unspecified)	none
Nc1c(C(=O)CSc2n[nH]c(-c3ccccc3Br)n2)c(=O)[nH]c(=O)n1C1CC1	none
Cc1ccc2c(c1)N(CC(=O)N1CCCC1)C(=O)CO2	none
CC(C)N(C(=O)c1cc2c(Cl)nc3ccccc3c2s1)C1CCCCC1	none (no result: D2 PAM-1, D2 ag-2, D2 antag)
CC(C)OCCCn1c(=S)[nH]c2ccc(N3CCOCC3)cc2c1=O	none
COc1ccc(/C=C/C(=O)O)cc1COc1cccc(C)c1	D2 antag 40
CCOc1ccc(-n2cc(-c3ccccc3)c3c(NCCc4ccccc4)ncnc32)cc1	none (no result: D2 PAM-1, D2 ag-2, D2 antag)
CCN(CC)CCn1c(=S)[nH]c2cc(C(=O)NCc3ccc(C)cc3)ccc2c1=O	D2 antag 36
COc1cc(OC)c(NC(=O)N2CCCn3nc(C)cc32)cc1Cl	none (no result: D2 PAM-1, D2 ag-2, D2 antag)
